KCNQ2 enhance: enhances the rat KCNQ2 potassium channel | B-score at 10 µM | 310,000 compounds, 0.54% hits | AID 2239 | CHO-K1 KCNQ2, FluxOR thallium flux fluorescence; hits give high values | O88943;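 active = fluorescence ratio B-score at least 3 SD of library B-scores, with initial fluorescence B-score within 3 of them, cut at about 5.3 in these data; same plate scores as AID 2156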;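 also: B-score of peak minus minimum over baseline fluorescence ratio after K+ and Tl+ stimulus; positive B-score means potentiation of KCNQ2 with more thallium influx and brighter signal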
KCNQ2 block: blocks the rat KCNQ2 potassium channel; AID 2156; CHO-K1 KCNQ2, FluxOR thallium flux, 20 min; hits give low values; 310,000 compounds, 1.1% hits; B-score at 10 µM; O88943;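 active = fluorescence ratio B-score at most minus 3 library SDs, with starting brightness B-score within 2 library SDs, cut at about -5.5 in these data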
Kir21 confirm: confirmation of mouse Kir2.1 potassium channel inhibitors; shares compounds with KCNQ2 enhance; Kir2.1-expressing cells, FluxOR thallium flux fluorescence; hits give low values; Tl flux remaining, % of negative control (hits give low values), % at 10 µM; 2,300 compounds, 41% hits;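 active = Primary-screen hit whose thallium flux fell at least 3 control SD below untreated wells in both duplicates, with normal baseline fluorescence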;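 also: 0% = blank wells without stimulus and 100% = stimulated no-compound controls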
HEK293 ctr: counter-screen for Kir2.1 inhibitors: effect in parental HEK293 cells; AID 2105; FluxOR thallium flux fluorescence; 0% = unstimulated blank wells; 2,300 compounds, 19% hits; FluxOR signal as % of negative control (100 = no effect), % at 10 µM; shares compounds with KCNQ2 enhance;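 active = dye signal at least 3 control SD above or below untreated wells in both duplicates, raw fluorescence within 3, either direction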;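 also: percent is based on the flux ratio of peak minus minimum fluorescence over baseline F0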
CHO-K1 ctr: parental CHO-K1 activity in KCNQ2 potentiator counter-screen; shares compounds with KCNQ2 enhance; parental CHO-K1 cells, FluxOR thallium flux fluorescence; zero = vehicle mean+3SD, 100% = vehicle-minus-blank window; activity increase over 3SD of controls, % at 10 µM; 1,200 compounds, 43% hits;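 active = signal rise of at least 3 SD above the untreated control mean, in both duplicate wells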;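 also: counter screen of KCNQ2 potentiator hits so any rise reflects channel-independent effects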
KCNQ1 pot spec: selectivity of KCNQ2 potentiators: effect on human KCNQ1; 1,200 compounds, 28% hits; activation over 3SD threshold, % at 10 µM; shares compounds with KCNQ2 enhance; AID 2283; CHO KCNQ1 stable, FluxOR thallium flux fluorescence; beyond 3SD, as % of vehicle-control signal;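 active = fluorescence ratio rise of at least 3 SD of vehicle wells above their mean, in both replicate wells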;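 also: 0% = vehicle mean plus 3 SD and 100% = vehicle minus unstimulated blank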
KCNQ2 pot confirm: confirmation of rat KCNQ2 potassium channel potentiators | shares compounds with KCNQ2 enhance | CHO-KCNQ2 cells, FluxOR thallium flux fluorescence | potentiation, less the hit threshold, % at 10 µM | 1,200 compounds, 68% hits;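 active = fluorescence ratio rising 3 SD or more over the vehicle control mean in both replicates, plus primary screen hit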;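 also: peak minus minimum thallium fluorescence divided by baseline after K/Tl stimulus; 0% = vehicle mean plus 3 SD and 100% = vehicle minus unstimulated blank difference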
Kir21 spec: mouse Kir2.1 off-target activity of KCNQ2 potentiators; HEK293 Kir2.1, FluxOR thallium flux fluorescence; activity over 3SD threshold, % at 10 µM; 1,200 compounds, 2% hits; shares compounds with KCNQ2 enhance;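 active = fluorescence ratio rise of at least 3 SD above the vehicle-control mean, seen in both replicates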;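 also: 0% = vehicle mean plus 3 SD and 100% = vehicle minus no-stimulus blank window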
KCNQ2 W236L MoA: KCNQ2 potentiators acting on retigabine-insensitive rat KCNQ2 W236L mutant. shares compounds with KCNQ2 enhance. CHO KCNQ2-W236L, automated patch clamp current. current increase over 3SD of negative controls (%), hits give high values, % at 25 µM. 940 compounds, 10% hits. AID 2558;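 active = current increase at least 3 SD of the untreated controls above them in both duplicate recordings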
Target sequence (O88943 whole entry W236L, looked up): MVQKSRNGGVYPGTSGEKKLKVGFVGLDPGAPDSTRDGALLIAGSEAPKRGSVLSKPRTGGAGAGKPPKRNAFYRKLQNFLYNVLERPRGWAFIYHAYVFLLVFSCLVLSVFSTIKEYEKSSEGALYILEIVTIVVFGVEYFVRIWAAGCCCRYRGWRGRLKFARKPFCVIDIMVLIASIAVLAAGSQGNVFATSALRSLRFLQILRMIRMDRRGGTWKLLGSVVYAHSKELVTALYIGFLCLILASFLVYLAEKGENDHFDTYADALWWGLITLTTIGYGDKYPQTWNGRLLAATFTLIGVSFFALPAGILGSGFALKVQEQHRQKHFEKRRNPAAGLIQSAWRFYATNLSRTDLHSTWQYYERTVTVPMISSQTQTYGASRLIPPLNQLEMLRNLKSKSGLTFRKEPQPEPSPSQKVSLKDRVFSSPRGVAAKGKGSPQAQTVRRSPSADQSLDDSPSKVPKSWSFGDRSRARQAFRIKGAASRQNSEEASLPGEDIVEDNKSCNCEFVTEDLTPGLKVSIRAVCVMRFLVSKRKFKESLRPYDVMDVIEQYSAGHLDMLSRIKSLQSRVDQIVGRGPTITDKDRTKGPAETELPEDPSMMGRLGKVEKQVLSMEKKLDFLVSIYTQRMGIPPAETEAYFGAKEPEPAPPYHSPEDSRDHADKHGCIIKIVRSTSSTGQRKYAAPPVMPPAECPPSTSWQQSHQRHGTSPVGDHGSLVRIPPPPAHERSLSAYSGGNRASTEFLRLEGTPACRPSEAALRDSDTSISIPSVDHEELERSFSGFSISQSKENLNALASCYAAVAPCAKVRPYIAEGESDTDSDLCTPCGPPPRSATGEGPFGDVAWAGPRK
* = called active by the depositor; i = inactive; . = no result given. Compounds with a hit are over-represented: about 1.6% of the library has one in this group of screens.

SMILES	KCNQ2 enhance	KCNQ2 block	Kir21 confirm	HEK293 ctr	others
CC12CCC(=O)N1C(C(=O)NCCc1ccccc1)CS2 (stereo not given)	.	i	.	.
O=c1c2cc(Cl)ccc2nc(-c2ccc([N+](=O)[O-])cc2)n1O	9.67*	i	i	308.0%*	CHO-K1 ctr=-8.7;KCNQ1 pot spec=-17.7;KCNQ2 pot confirm=41.8*;Kir21 spec=-24.9;KCNQ2 W236L MoA=i
CCC(C)(C)n1nnnc1C(c1cc2cc(OC)ccc2[nH]c1=O)N1CCc2ccccc21 (stereo not given)	3.03	i	.	.
CC(=O)c1c(C)[nH]c(-c2ccccc2)nc1=S	5.98*	i	i	167.5%*	CHO-K1 ctr=41.2*;KCNQ1 pot spec=-4.4;KCNQ2 pot confirm=-2.3;Kir21 spec=-24.1;KCNQ2 W236L MoA=i
O=C(O)c1cc(NN=C2c3ccccc3-c3ccccc32)ccc1Cl	9.15*	i	i	i	CHO-K1 ctr=51.1*;KCNQ1 pot spec=-14.5;KCNQ2 pot confirm=51.2*;Kir21 spec=-44.3;KCNQ2 W236L MoA=21.9%*
CCC(C)[C@H](NC(=O)[C@@H]1Cc2c([nH]c3ccccc23)C2c3ccccc3C(=O)N21)C(=O)NCC1CCCO1 (stereo not given in full)	.	i	.	.
COc1ccc(Cl)cc1NC(=O)CN(C)C(=O)CN1C(=O)NC2(CCCC2)C1=O	1.31	i	.	.
Cc1cc(C)c2nc(SC(C)C#N)cc(C)c2c1 (stereo not given)	5.57*	i	i	67.5%*	CHO-K1 ctr=74.7*;KCNQ1 pot spec=-8.7;KCNQ2 pot confirm=-12.4;Kir21 spec=-44.3;KCNQ2 W236L MoA=i
CCn1c(CSCc2ccc(C)cc2)nnc1SCC(=O)NCc1ccccc1	.	i	i	i
COc1ccc(C)cc1Nc1c2c(nc3ccccc13)CCC2	0.19	i	i	i
CCC(CC)NC(=O)c1ccccc1Oc1ccccc1	.	i	55.0%*	i
CC12CCC(c3c(C(=O)O)nn(-c4ccccc4)c31)C2(C)C (stereo not given)	0.88	i	.	.
Cc1onc(-c2ccccc2)c1C(=O)Nc1ccc(Br)cc1Cl	.	i	.	.
C=C1CCN([C@H](C(=O)OCc2cccc(C)c2)C(C)C)S(=O)(=O)c2ccccc21	.	i	.	.
COc1ccc(CCN(C)Cc2nc(-c3cnccn3)no2)cc1OC	0.18	i	.	.
On1c(-c2ccccc2)nc2ccc(Cl)cc21	.	i	.	.
COc1ccc(N(C)S(=O)(=O)c2cccc(C(=O)NCC(c3cccs3)N(C)C)c2)cc1 (stereo not given)	.	i	.	.
CCc1cccc(C)c1NC(=O)CN1CCN(S(=O)(=O)c2ccc(C(C)(C)C)cc2)CC1	5.32*	i	i	i	CHO-K1 ctr=63.4*;KCNQ1 pot spec=-9.1;KCNQ2 pot confirm=-19.1;Kir21 spec=-35.5
O=C(NCCCCc1ccccc1)Nc1cccc(F)c1	13.1*	i	i	i	CHO-K1 ctr=-1.8;KCNQ1 pot spec=-19.5;KCNQ2 pot confirm=27.2*;Kir21 spec=-40.4;KCNQ2 W236L MoA=i
C=CCOc1ccc(/C=C/C(=O)OCC(=O)NCC(=O)Nc2c(C)cc(C)cc2C)cc1	.	i	.	.
C=CCn1c(=O)c(C(=O)Nc2ccc(C)cc2)c(O)c2ccccc21	.	i	.	.
CC(=O)c1c(N2CCN(Cc3ccccc3)CC2)[nH]c(-c2ccccc2)nc1=S	6.18*	i	i	208.0%*	CHO-K1 ctr=-17.6;KCNQ1 pot spec=54.1*;KCNQ2 pot confirm=2.3*;Kir21 spec=-35.4;KCNQ2 W236L MoA=i
CN(Cc1ccccc1)CC(O)COc1ccc(CNCc2ccc(Cl)s2)cc1 (stereo not given)	.	i	23.5%*	i
CCOCCCn1c(=S)[nH]c2cc(C(=O)NCCCN(CC)CC)ccc2c1=O	1.07	i	.	.
O=C(/C=C/c1ccccc1)N1CCC(Cc2ccccc2)CC1	.	i	.	.
SMILES	KCNQ2 enhance	KCNQ2 block	Kir21 confirm	HEK293 ctr	others
Nc1ccccc1C(=O)NNC1=C(C(=O)C(F)(F)F)CCC1	6.81*	i	i	i	CHO-K1 ctr=17.7*;KCNQ1 pot spec=-14.1;KCNQ2 pot confirm=-0.3;Kir21 spec=-29.1;KCNQ2 W236L MoA=i
COc1ccc(Cc2nc3ccc(C(=O)NC4CCOC4)cc3o2)cc1 (stereo not given)	0.79	i	.	.
COc1ccc(CCN2CCCC(CN(C)Cc3cc(Cl)c(O)c(OC)c3)C2)cc1 (stereo not given)	0.5	i	.	.
CC(C)Cc1ccc(/C(=N/O)C(=O)O)s1	7.08*	i	i	i	CHO-K1 ctr=23.2*;KCNQ1 pot spec=-13.7;KCNQ2 pot confirm=26.7*;Kir21 spec=-41.4;KCNQ2 W236L MoA=i
Cc1ccccc1Cn1c(=N)n(CC(O)c2ccco2)c2ccccc21 (stereo not given)	.	i	63.5%*	i
O=C(NCC(c1ccco1)N1CCCC1)c1ccc(S(=O)(=O)Nc2ccccc2F)cc1 (stereo not given)	0.06	i	.	.
COc1ccccc1NC(=O)CSc1ccc2nnc(CCNC(=O)c3ccccc3)n2n1	.	i	.	.
CCN(CC)CCOC(=O)C(Cc1ccco1)Cc1cccc2ccccc12 (stereo not given)	.	i	36.5%*	i
NS(=O)(=O)c1ccc(CCNCc2ccccc2OCc2ccc(F)cc2)cc1	0.56	i	.	.
CCNC(=O)CC1C(=O)N(c2ccc(C)cc2)C(=O)N1CCC(C)C (stereo not given)	.	i	.	.
O=C(Oc1cccc(OC(=O)c2ccco2)c1)c1ccco1	0.44	i	51.0%*	i
C/C=C/c1ccc(OCC(O)CNCCc2ccc(OC)cc2)c(OC)c1 (stereo not given)	.	i	i	i
COc1ccc2nc(N(Cc3ccccc3)C(=O)CCNC(C)=O)sc2c1	.	i	.	.
COCCNC(=O)c1ccccc1NC(=O)c1ccc(Cl)c(S(=O)(=O)Nc2ccc(C)cc2C)c1	.	i	.	.
N=c1n(Cc2ccccc2)c2ccccc2n1Cc1ccccc1	0.8	i	.	.
CC(C)CN(CCOc1cccc(N2C(=O)C3=C(CCCC3)C2=O)c1)CC(C)C	.	i	.	.
O=[N+]([O-])c1ccccc1Oc1cnc2ccccc2n1	1.09	i	.	.
Nc1nc2ccccc2n1CCOc1ccc(Cl)cc1	2.47	i	.	.
COc1ccc(S(=O)(=O)NCCSCc2ccco2)cc1Cl	0.75	i	58.0%*	i
COC(=O)c1c(NS(=O)(=O)Cc2ccccc2)sc2c1CCCC2	13*	i	i	235.5%*	CHO-K1 ctr=109.5*;KCNQ1 pot spec=-4.4;KCNQ2 pot confirm=45.2*;Kir21 spec=-39.0;KCNQ2 W236L MoA=i
COCCCNC(=O)CNC(=S)N(Cc1ccccc1F)C1CCCCC1	.	i	.	.
O=C(NC(=S)N(CCCCO)C1CCCCC1)c1sc2ccccc2c1Cl	17.5*	i	i	i	CHO-K1 ctr=29.6*;KCNQ1 pot spec=27.6*;KCNQ2 pot confirm=56.4*;Kir21 spec=-7.7;KCNQ2 W236L MoA=i
Cc1ccc(NC(=S)NC(=O)c2cncc(Br)c2)cc1Cl	7.23*	i	i	i	CHO-K1 ctr=0.8*;KCNQ1 pot spec=-8.5;KCNQ2 pot confirm=-15.6;Kir21 spec=-37.8
CC(C)NC(=O)C1CCN(C2CCN(C(=O)c3cc4c(s3)CCCCC4)CC2)CC1	.	i	.	.
COc1cccc(C(=O)NCc2ccco2)c1	8.95*	i	i	74.0%*	CHO-K1 ctr=-10.2;KCNQ1 pot spec=-11.9;KCNQ2 pot confirm=-30.7;Kir21 spec=-44.9
SMILES	KCNQ2 enhance	KCNQ2 block	Kir21 confirm	HEK293 ctr	others
CC1=C(C(=O)NC2CC(C)(C)Cc3c2cnn3-c2cccc(F)c2)OCCO1 (stereo not given)	0.15	i	.	.
O=C(NC(=S)Nc1ccc(Cl)cc1)c1ccccc1	.	i	.	.
CCOC(=O)CN1C(=O)N(CC(=O)OCC)C(c2ccccc2)(c2ccccc2)C1=O	.	i	.	.
COc1cc(-c2nnc(SCc3c(F)cccc3Cl)o2)cc(OC)c1OC	.	i	.	.
O=c1c2cc(Br)ccc2nc(-c2ccc(Cl)cc2)n1O	17.1*	i	i	566.5%*	CHO-K1 ctr=-7.6;KCNQ1 pot spec=40.6*;KCNQ2 pot confirm=92.9*;Kir21 spec=14.9*;KCNQ2 W236L MoA=i
Cc1cc(C)cc(OCC(=O)Nc2ccccc2N2CCCCC2)c1	.	i	.	.
c1ccc(C2CC(c3ccccc3)C(c3ccccc3)N2)cc1 (stereo not given)	.	i	.	.
